# Laboratory results from PubChem BioAssay AID504444 (National Center for Advancing Translational Sciences (NCATS), 2011).
# Where “and” joins values, the source holds several entries; their conditions need not be identical. Equal values may be shown once. The campaign covered roughly 360,000 compounds. About 7,500 (2.1%) were called active. Where a call stands in place of a potency, no number is given. Another 20% or so got no clear call; they are omitted. Calls follow the shape of the dose curve; as a rule, active = well fitted inhibition curve with a large enough effect; inconclusive = small, poorly fitted or top-dose-only effect, or effect the other way; inactive = flat fitted curve, though single readings scatter. Only a selection was taken, and actives are over-represented in it overall.
# Experiment: Nrf2 qHTS screen for inhibitors; also: nearly all actives have a fitted effect of over 60% in size
# Conditions: A549 ARE-Fluc reporter, luciferase luminescence, 18-24 h; series mostly up to 46 µM
# In short: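 Concentration-response testing used A549 ARE_Fluc cells at 5000 cells/well. Following an 18-24 h compound incubation, viability was read by fluorescence (Ex 405/Em 525) and luciferase output by luminescence.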
# Potency is read from the fitted curve at half-maximal effect.
SMILES,Potency,"activity change, negative = inhibition"
Cc1ccc(-c2nc(=N)sn2Cc2ccccc2)cc1,inactive,–
CCc1nc(Nc2ccc(NC(C)=O)cc2)c2oc3ccccc3c2n1,inactive,–
Cc1cccc(N2CCN(C(=O)c3cccc(N4C(=O)C5C6C=CC(C6)C5C4=O)c3)CC2)c1C (stereo unspecified),18.4 µM (active),–
N#C/C(=C\C1=C(N2CCOCC2)C(=C\c2ccccc2)/CC1)C(=O)Nc1ccccc1F,inactive,–
CCn1cc(C(=O)OCC(=O)Nc2cc(C)cc(C)c2)c(=O)c2ccc(C)nc21,inactive,–
CCCc1cc(=O)[nH]c(SCC(=O)Nc2ccc(C(=O)Nc3ccccc3OC)cc2)n1,inactive,–
C[C@]12CCC(=O)C=C1C=CC1C2CC[C@@]2(C)C1CC[C@@]21CCC(=O)O1 (stereo partly specified),inactive,–
CCN1CCN(CCNC(=O)c2ccc(/C=C3/Sc4ccccc4N(Cc4cccc(C)c4)C3=O)cc2)CC1,inactive,–
CCCN(C(=O)Cn1cc(S(=O)(=O)N2CCN(c3ccccc3F)CC2)c2ccccc2c1=O)c1cccc(C)c1,inactive,–
C=CCNC(=O)c1ccc2nc(-c3ccco3)c(-c3ccco3)nc2c1,inactive,–
Cc1nc(SCC(=O)NC2CCCCC2C)c(C#N)c(C)c1C (stereo unspecified),inactive,–
CC[C@]12c3[nH]c4cc(CCC(=O)N(C)C)ccc4c3CCN1C(=O)[C@@H](CC(=O)NCC13CC4CC(CC(C4)C1)C3)C[C@@H]2C(=O)N1CCN(C(=O)C2CC2)CC1,inactive,–
CC(=O)O[C@]1(C(C)=O)CC[C@H]2[C@@H]3C=C(C)C4=CC(=O)CC[C@]4(C)[C@H]3CC[C@@]21C,0.731 µM (active),–
O=C1CC(c2ccccc2)CC2=C1C(c1ccco1)n1nc(C(F)(F)F)nc1N2 (stereo unspecified),inactive,–
O=C(N[C@H]1C/C=C\C(c2cccc(F)c2)N(Cc2ccccc2)C(=O)C1)OCC1c2ccccc2-c2ccccc21 (stereo partly specified),inactive,–
CCN(c1ccccc1)S(=O)(=O)c1cccc(C(=O)NCc2ccccc2CN2CCOCC2)c1,inactive,–
COc1ccc(CCNC(=O)CSc2nc(-c3ccc(OC)c(OC)c3)ccc2C#N)cc1,18.4 µM (active),–
CC(=O)Nc1ccc(S(=O)(=O)NCCC(=O)N2CCN(c3ccccc3Cl)CC2)cc1,inactive,–
CCCn1nnnc1NC(=O)COc1ccc(Cl)cc1C,13 µM (active),–
Cc1ccc(S(=O)(=O)n2nc(-c3ccc(Cl)cc3)nc2NCc2ccccc2)cc1,inactive,–
O=C(NCCCNc1ccc([N+](=O)[O-])cc1Cl)c1ccccc1F,inactive,–
O=C(NC1CCCC1)C(=O)c1c[nH]c2ccccc12,inactive,–
CCN(CC)S(=O)(=O)c1cccc(NC(=O)c2ccc(S(=O)(=O)N3CCCC3)cc2)c1,23.1 µM (active),–

SMILES,Potency,"activity change, negative = inhibition"
Cc1cccc(C(CC(=O)NCC2(c3ccccc3)CCCC2)c2ccccc2)c1O (stereo unspecified),14.6 µM (active),–
O=C(/C=C/c1cccc(C(F)(F)F)c1)N1CCN(c2ccccn2)CC1,23.1 µM (active),–
COc1ccc(CCNC(=O)c2ccc(NC(=O)CC3SC(N4CCCCC4)=NC3=O)cc2)cc1OC (stereo unspecified),inactive,–
COc1ccc(-c2noc(CCC(=O)N3CCN(c4cccc(C)c4)CC3)n2)cc1,inactive,–
COC(=O)c1ccccc1NC(=O)c1ccc(C#N)cc1,inactive,–
CCOc1ccccc1CNC(=O)c1ccc(-n2c(C)cc3c2CCC(C)C3)cc1 (stereo unspecified),inactive,–
O=C1C(F)N([S+](=O)([O-])c2ccc3c(c2)OCCO3)CCN1[S+](=O)([O-])c1c(F)cccc1F (stereo unspecified),inactive,–
COc1ccc(C2Nc3cccc(OC)c3C(=O)N2Cc2ccccc2)cc1COc1ccc(NC(C)=O)cc1 (stereo unspecified),inactive,–
CSCCC(NC(=O)COc1ccccc1)C(=O)OCc1ccc(Cl)cc1 (stereo unspecified),inactive,–
O=C(Nc1ccc(Cl)cc1)Nc1ccc(C(=O)N2CCOCC2)cc1,inactive,–
Cc1cc(C)cc(OCC(=O)Nc2ccc(N3CCOCC3)cc2N2CCOCC2)c1,inactive,–
Cc1cccc(CSc2nc3ccncc3n2CC(=O)N(C)C2CCCCC2)c1,inactive,–
COc1cccc2oc(CCc3ccccc3)cc(=O)c12,inactive,–
CCOC(=O)C1=C(CN2CCc3ccccc32)NC(=O)NC1c1ccc(Cl)cc1 (stereo unspecified),16.4 µM (active),–
COc1cc(CNCCSc2nnnn2C)ccc1OCc1ccc(Cl)cc1Cl,inactive,–
COc1ccc(NC(C)=O)cc1NC(=O)CN1CCN(c2ccccn2)CC1,inactive,–
Cc1n[nH]c(C)c1S(=O)(=O)N1CCCC(C(=O)NCC2COc3ccccc3O2)C1 (stereo unspecified),inactive,–
COc1ccc(CCNC(=O)c2ccc(CS(=O)(=O)c3ccc(Br)cc3)o2)cc1OC,4.11 µM (active),–
CCS(=O)(=O)N1CCCC(C(=O)NCc2ccc(C)cc2)C1 (stereo unspecified),inactive,–
Cc1sc(C2C(C#N)=C(N)N(c3cccc(Cl)c3)C3=C2C(=O)CCC3)cc1CN1CCOCC1 (stereo unspecified),inactive,–
O=C(Nc1c(Br)cc2c(c1Br)Cc1cc([N+](=O)[O-])ccc1-2)C(Cl)Cl,inactive,–
Cc1ccc(NC(=O)CN(C)C(=O)c2cccc(S(=O)(=O)N3CCCC3)c2)cc1,inactive,–
O=C1N[C@H](Cc2c[nH]c3ccccc23)COC(=O)[C@H](Cc2ccc(F)cc2)C/C=C\C[C@H]1CC(=O)N(CCO)Cc1ccccc1,inactive,–

SMILES,Potency,"activity change, negative = inhibition"
CCCNS(=O)(=O)c1ccc(CCC(=O)N2CCCC2)cc1,inactive,–
CC(C)(C)OC(=O)C[C@@H]1C/C=C\C[C@@H](CC(=O)N[C@H](CO)Cc2ccccc2)C(=O)NC[C@@H](c2ccccc2)OC1=O,inactive,–
CN1CCN(S(=O)(=O)c2ccc(N3CCN(c4ccccc4O)CC3)c([N+](=O)[O-])c2)CC1,14.6 µM (active),–
COc1cccc(CNC(=O)CSc2c3c(nc4cc(Cl)ccc24)CCCC3)c1,inactive,–
Cc1ccc(Cl)cc1N1CCN(C(=O)c2cn(C)c3ccc(S(=O)(=O)N(C)C4CCCCC4)cc3c2=O)CC1,inactive,–
Cc1ccc(NC(=O)CSc2cccc3cccnc23)c(C)c1,inactive,–
CCN1CCN(CCCNC(=O)c2ccc3c(c2)sc2nc(-c4ccc(OC)cc4)cn23)CC1,inactive,–
O=C1c2ccccc2C(=O)N1c1ccc(S(=O)(=O)N2CCOCC2)c2ccccc12,inactive,–
CC(=O)c1cccc(NC(=O)c2nc(-c3ccccc3)n(-c3cccc(C)c3)n2)c1,18.4 µM (active),–
COc1ccc(C(F)(F)F)cc1NC(=O)c1sc2nc(-c3cccs3)ccc2c1N,inactive,–
Oc1ccc(/C=C/c2c(F)cccc2F)c2cccnc12,inactive,–
CCOC(=O)C1CCN(c2ncnc3c2c(-c2ccccc2)cn3-c2ccc(C)cc2)CC1,inactive,–
O=C1C=CC(=O)N1c1ccc(N2CCCCC2)cc1,25.9 µM (active),–
Cc1nnc2n1N=C(c1ccccc1)CS2,inactive,–
CCCCNC(=O)Cn1c(SCc2cccc(Cl)c2)nc2ccncc21,inactive,–
O=C(O)CN1CCN(C(c2ccccc2)c2ccccc2)CC1,inactive,–
CCc1nnc(NC(=O)C2CCCN2S(=O)(=O)c2ccccc2)s1 (stereo unspecified),inactive,–
Cc1cc(C)c(NC(=O)CSc2nc3ccncc3[nH]2)c(C)c1,inactive,–
CN(C)c1ccc(C(=O)NCC(=O)OC(C(=O)Nc2cc(C(F)(F)F)ccc2Cl)c2ccccc2)cc1 (stereo unspecified),inactive,–
CC/C(=C(/c1ccccc1)c1ccc(OCC[N+](C)(C)C)cc1)c1ccccc1,inactive,–
CC1Cc2nc(SCC(=O)Nc3ccccc3F)n(C)c(=O)c2S1 (stereo unspecified),inactive,–
COc1ccc(CCNC(=O)COc2cc(C)cc3oc(=O)c(C)c(C)c23)cc1OC,inactive,–
COc1ccc(NS(=O)(=O)c2ccc(O)c(C(=O)OCC(=O)NC3CCCCC3)c2)cc1,inactive,–

SMILES,Potency,"activity change, negative = inhibition"
COc1ccc(N2CCN(C(=O)CSCc3nc(-c4ccccc4Cl)oc3C)CC2)cc1,1.84 µM (active),–
C#CCOCCOCCOCCNc1nc(N2CCN(C(=O)Cn3cc(CCO)nn3)CC2)nc(N2CCN(C(=O)[C@H](CCCCN)n3cc(CCCC)nn3)CC2)n1,inactive,–
COc1cc2nc(NCC(C)c3ccccc3)n3nc(-c4ccccc4)nc3c2cc1OC (stereo unspecified),inactive,–
Cn1c(SCC(=O)N2CCCc3ccccc32)nc2ccccc2c1=O,18.4 µM (active),–
CC1CCc2[nH]c3ccc(C(=O)N(C)CC(=O)Nc4cccc(F)c4)cc3c2C1 (stereo unspecified),inactive,–
CCOc1ccc(S(=O)(=O)N2CCN(C(=S)NCC3CCCO3)CC2)cc1 (stereo unspecified),inactive,–
Oc1ccccc1N1CCN(c2ncnc3sc(-c4ccccc4)cc23)CC1,inactive,–
COC(=O)c1cc2nc(-c3ccccc3)cc(C(F)(F)F)n2n1,inactive,–
COc1ccc(CNC(=O)COc2ccccc2C(=O)c2cnn(-c3ccccc3)c2)cc1OC,inactive,–
CCCCCn1c(CCNC(=O)c2ccc(F)cc2)nc2ccccc21,–,6.85% [at 9.27 µM] (inactive)
C/C(CC(=O)Nc1ccc(C)cc1C)=N\NC(=O)C(C)C,inactive,–
CC(C)c1ccc(-c2noc(C3CCCN(S(C)(=O)=O)C3)n2)cc1 (stereo unspecified),inactive,–
O=C(CNC(=O)c1ccc(Cl)cc1Cl)OC(C(=O)Nc1cc(C(F)(F)F)ccc1Cl)c1ccccc1 (stereo unspecified),inactive,–
Cc1ccc(SCC(=O)N2CCN(c3ccc(F)cc3)CC2)cc1,inactive,–
Cc1ccc(OC(=O)CSc2nnc(-c3cccs3)o2)cc1,inactive,–
COc1ccc(NC(=O)COC(=O)CNC(=O)C2CCCCC2)cc1,inactive,–
CCN(CCCNC(=O)c1cc2c(=O)n(CC)c3ccccc3c2s1)Cc1ccccc1,inactive,–
O=C(O)CSc1nccc2ccccc12,16.4 µM (active),–
O=[N+]([O-])c1ccccc1S(=O)(=O)Nc1cccc2cccnc12,5.8 µM (active) and 11.6 µM (active),–
CCCCOc1ccc(CN2C(=O)C(=O)c3cc(Br)cc(C)c32)cc1OC,inactive,–
COc1ccc(NC(=O)CSC2=Nc3ccccc3C3=NC(CC(=O)NCc4ccccc4OC)C(=O)N23)cc1Cl (stereo unspecified),inactive,–
CN(C)c1ccc(Nc2c3c4c(cccc4n(C)c2=O)C(=O)c2ccccc2-3)cc1,8.2 µM (active),–
